Many of the other results were omitted from the sample, so hits are more common in it than they were.
Pf Dd2 growth = qHTS Primary assay for Inhibitors of Plasmodium falciparum Dd2 growth in vitro | P. falciparum Dd2 growth, SYBR Green, 72 h | Potency, µM (highest dose often 28.9 µM), for the others: at the highest dose activity, negative = inhibition, most hits filed as inhibitors | 120,000 tested, 4.3% active; active means well fitted inhibition curve with a large enough effect;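 further: plate controls were DMSO vehicle for no effect and reference drug for full effect; nearly all actives have a fitted effect of over 65% in size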
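Readout: SYBR Green fluorescence, 485 nm excitation, 535 nm emission, after ~16 h lysis at 37C. Before that, Dd2-infected red cells (2.5% hematocrit) grew 72 h with compound, 29 uM top final concentration.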
The depositor's hits bear a star; i = inactive; [ ] = another dose, or the depositor's remark. Potency means the concentration at half of the fitted maximal effect.

SMILES	Pf Dd2 growth
CN(C)c1ccc(CN(C)C2CCc3ccccc32)cc1 (stereo not given)	-16.6%[44.1 µM]
O=C(C1CCC1)N1CCC2(CCN(Cc3ccccc3F)CC2)C(CO)C1 (stereo not given)	-23.1%
C=CCCC(CN1CCCOCC1)Oc1ccc(-c2ccccc2)nn1 (stereo not given)	14.1µM*
O=C(Cc1ccc(F)cc1)N1CCC2(CC1)COc1ccccc1[S+](=O)([O-])N2	-21.0%
CN(CC1(C)CCOCC1)C(=O)NCc1ccco1	-8.9%
COc1ccc(NC(=O)CN2C(=O)NC3(CCC(C)CC3)C2=O)cc1OC (stereo not given)	0.2%
O=C(Cc1cccc(Cl)c1)N1CCC(c2nn(Cc3ccccc3)c(=O)[nH]2)CC1	i
Cc1nn(-c2ccccc2[N+](=O)[O-])c(C)c1[C@@H]1C=C[C@@H](NS(=O)(=O)c2ccccc2)C1	i
CCN1CCCC2(Cc3ccccc3CN(C(=O)C(C)C)C2)C1 (stereo not given)	11.2µM*
O=C(NC1CCS(=O)(=O)C1)C1CCN(c2cnn(Cc3ccccc3)c(=O)c2)C1 (stereo not given)	-20.6%
CCN1CCN(c2nc3c(s2)CN(C(=O)CCC(C)C)CC3)CC1	i
O=C1NCCCN1C1CCN(Cc2ccc(F)cc2)CC1	-2.0%[44.1 µM]
CC(=O)Nc1ccc(S(=O)(=O)N[C@H]2CO[C@H]3[C@@H]2OC[C@H]3OC(=O)Nc2cccc3ccccc23)cc1	i
CC(C(=O)NC1CCN(c2cnn(CC3CC3)c(=O)c2)CC1)c1ccccc1 (stereo not given)	-19.9%
COc1cc(Nc2nc(SCC(=O)c3ccc(Cl)c(Cl)c3)nc3ccccc23)cc(OC)c1	-7.2%
O=C([C@@H]1C[C@H](Oc2ccccc2)CN1C(=O)Cc1c[nH]c2ccccc12)N1CCOCC1	-21.7%
COc1ccccc1C(=O)N1CCC(N2CCCOC2=O)CC1	18.0%
COCCC(=O)N1[C@H]2CC[C@@H]1c1cnc(-c3ccccc3)nc1C2	-14.9%
CCn1ccc(C(=O)N[C@@H]2CN(S(C)(=O)=O)C[C@H]2CN(C)C)n1	32.9%
O=CN1CCC(Cn2cnc3cccnc32)CC1	22.2%[44.1 µM]
COc1ccccc1-c1ccc2ncc(Nc3cccc(N[S+](C)(=O)[O-])c3)n2n1	i
COc1ccc(C(=O)NC[C@H]2C[C@@H]3CCN2C[C@@H]3c2cc(-c3ccc(F)cc3)nn2C)cc1	i
O=C(Cn1ccn2nc(-c3ccc(F)cc3)c(CO)c2c1=O)Nc1cc(F)ccc1F	-8.7%
Cc1cnc(-c2cccnc2)n1CC1CCN(CC2CC2)CC1	-14.6%
CN1CCC(NC[C@H]2O[C@@H]3C[C@@H](CC(=O)N4CCC(F)(F)C4)O[C@@H]3[C@@H]2O)CC1	12.5%[44.1 µM]
SMILES	Pf Dd2 growth
Cc1ccc(CN(C(=O)c2ccco2)c2ccc(CC(=O)N(C)Cc3ccccc3)cc2)cc1	-26.6%
COc1cccc(C(=O)N2CCC3(CC2)CC(OCC2CC2)CCO3)c1 (stereo not given)	i
COc1ccccc1-c1cnc2n[nH]c(-c3ccccc3)c2n1	i
COc1cccc(-c2cn3c(n2)N(C(=O)Cc2ccsc2)CCC3)c1	-2.0%
COCc1noc([C@@H]2CN(S(=O)(=O)Cc3ccccc3F)C[C@H]2C(N)=O)n1	-0.2%
COc1ccc(OC)c(-c2cnc3[nH]cc(CC(=O)NCc4cccnc4)c3c2)c1	i
O=C(c1cccnc1)N1CCC2(CC1)NCCc1c2[nH]c2ccccc12	-13.1%
COc1cc(Cl)c(C)cc1NC(=O)CN1C(=O)NC2(CCOCC2)C1=O	-28.4%
CCOc1ccc(-c2cccc(NS(=O)(=O)c3ccc(F)cc3F)c2)nn1	59.4%[0.594 µM]
CC(C)CCNC(=O)c1ccc(-c2nnc3ccc(NC(=O)C4CCC4)cn23)cc1	2.82µM*
COc1cccc(OC)c1C(=O)NC1CC(=O)N(CCc2ccc(F)cc2)C1 (stereo not given)	-0.1%
O=C(C1CC1)N1CCC(N2CC3CC(C2)[C@H]2CCCC(=O)N2C3)CC1 (stereo not given in full)	-5.9%
O=C(c1ncn[nH]1)N1CCc2ccc(S(=O)(=O)NCC3CCCO3)cc2C1 (stereo not given)	17.3%
COCC1CN(C2CCC2)CC12CCN(C(=O)C1CC=CC1)CC2 (stereo not given)	i
COc1cc2c(cc1OC1CCCC1)NC(=O)C21CCN(c2ccnc(C)n2)CC1	12.6µM*
CNc1nc2c(c(C(=O)N3CCCC3)n1)CN(C(=O)Cn1nccc1C)CC2	-6.1%
Cn1ccnc1CN1CCCC(CCc2ccccc2)C1 (stereo not given)	11.2µM*
COCCC(=O)N1CCc2oc(C)c(C(=O)N(C)C)c2C1	-12.8%
COc1ccc(C(=O)N2CCc3nnc([C@@H]4C[C@@H](O)CN4C(C)C)n3CC2)cn1	i
Cc1nc(-c2ccco2)cc([C@H]2CN3CC[C@H]2C[C@@H]3CNS(=O)(=O)c2cccs2)n1	7.08µM*
O=C(Nc1nc2n(n1)C(c1ccc(F)cc1)C=C(c1ccccc1)N2)c1ccco1 (stereo not given)	10µM*
CNC(=O)C1(N2CCC[C@H]2C(=O)NCc2ccccc2)COC1	-13.0%[44.1 µM]
O=C(NCc1ccc2c(c1)CCCO2)c1ccc(C2CCNC2)cc1 (stereo not given)	-17.2%
Cc1ccccc1Cn1c(SCc2ccc(C(=O)NCCc3ccccc3)cc2)nc2ccncc21	7.08µM*
O=C(C[C@H]1NC(=O)c2ccccc2NC1=O)Nc1ccc(C(F)(F)F)cc1	-16.7%
SMILES	Pf Dd2 growth
CCOCCN1C(=O)COC[C@@H]1[C@H](O)c1ccc(NC(=O)c2ccco2)cc1	-15.4%[44.1 µM]
O=C(NC1CCCC1)N1CCC(Oc2ccccc2-c2nc(-c3ccncc3)no2)C1 (stereo not given)	-28.5%
O=C(Cc1ccccc1)N1CCC(c2noc(-c3ccncc3)n2)C1 (stereo not given)	7.5%[5.79 µM]
CCOc1cc(C(=O)N2CCc3c([nH]c4ccccc34)C2c2ccccc2)cc(OCC)c1OCC (stereo not given)	2µM*
CC(C)COc1ccc(C(=O)NCC2(N3CCN(C)CC3)CCCCC2)cc1	10µM*
Cc1cccc(NC(=O)C(=O)NCC(c2ccc3c(c2)OCO3)N2CCN(C)CC2)c1C (stereo not given)	-23.2%
CC(C)(C)c1ccc(C(=O)Nc2ccc(C(O)[C@H]3COCC(=O)N3)cc2)cc1 (stereo not given in full)	10µM*
Cc1cc(-c2ccc(C)c(S(=O)(=O)NCC3CCN(Cc4ccccc4F)CC3)c2)on1	i
CN1c2cc(C(N)=O)ccc2C(=O)N2CCCC21 (stereo not given)	20.8%
COc1ccccc1CC(=O)N1CCC[C@H]1c1nc(-c2ccccc2)no1	i
COc1ccc(CCNc2nc3c(c(=O)n(C)c(=O)n3C)n2Cc2ccccc2Cl)cc1OC	i
COc1cccc(-c2cc(CNC(=O)C3COc4c(cccc4OC)C3)no2)c1 (stereo not given)	-2.4%
O=C(NCc1nnc2c(-c3nc(C4CC4)no3)cccn12)c1c[nH]c2ccccc12	-8.3%
CCN(C)Cc1nc(C2CCOCC2)nn1CC1COCCO1 (stereo not given)	-8.8%
COc1ncccc1-c1nccc2c(=O)cc(-c3ccncc3)oc12	-6.2%[44.1 µM]
Cc1cc(C(=O)N2CCC(c3nc(-c4ccccc4)no3)C2)n[nH]1 (stereo not given)	i
O=C([C@@H]1C[C@H](Oc2cccnc2)CN1C(=O)CCc1ccccc1)N1CCOCC1	-6.0%
O=C(NC1CC1)c1ccc2nnc(-c3cccc(OC(F)(F)F)c3)n2c1	-6.4%

Compound activity deposited in PubChem by National Center for Advancing Translational Sciences (NCATS).
